Rows were chosen to be rich in hits. Some 2.9% of all compounds tested hit in one or more screens of this group.
POLB inh – qHTS Assay for Inhibitors of DNA Polymerase Beta; P06746; Pol beta primer extension/strand displacement, fluorescence kinetic; Potency, µM (top dose mostly 114 µM), without a hit: top-dose activity change, negative = inhibition, usual class: inhibitors; 340,000 tested, 1.3% active; note: potency is the fitted concentration of half-maximal effect; % is set by controls: 0 for no effect and ±100 for the full control effect
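Curves were derived by four-parameter Hill fits of normalized qHTS data. The kinetic fluorescent primer-extension read was taken at 0 and 10 min after 50 nM substrate, following a 15 min room-temperature preincubation of 10 nM enzyme with compounds.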
ALOX12 inh – Primary qHTS assay for inhibitors of human arachidonate 12S-lipoxygenase (ALOX12): Round 2. Polyunsaturated fatty acid lipoxygenase ALOX12 (Homo sapiens), P18054. purified 12hLO, xylenol orange hydroperoxide absorbance. Potency, µM (series often up to 108 µM), for inactives: top-dose activity change, negative = inhibition, hits mostly inhibitors. 580,000 tested, 1.1% active. AID 1671190, 2021; note: potency is the fitted concentration of half-maximal effect; % is set by controls: 0 for no effect and ±100 for the full control effect
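Purified human 12hLO (150 nM final) in 25 mM Hepes, 0.01% Triton X-100, pH 7.0 was preincubated 15 min at room temperature with compound. Then 40 uM arachidonic acid was added, 30 min. Hydroperoxide was read by Fe-XO absorbance ratio 573/405 nm.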
PI5P4K alpha inh – qHTS for Inhibitors of phosphatidylinositol 5-phosphate 4-kinase (PI5P4K) | Phosphatidylinositol 5-phosphate 4-kinase type-2 alpha (Homo sapiens), P48426 | PI5P4Kalpha enzyme, ADP-Glo luminescence, 60 min; hits give low values | max response, % | 330,000 tested, 1.2% active; active = max response of -50% or lower; inconclusive = between -30% and -50%; inactive = -30% or higher; note: value at the top dose of about 77 µM; % is set by controls: 0 for no effect and ±100 for the full control effect
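Enzyme plus substrate dispensed, test compounds pinned in, then ATP (5 microM final) added. After 60 min at RT, ADP-Glo reagent 1 for 45 min and reagent 2 for 30 min preceded luminescence imaging.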
POLK inh – qHTS for Inhibitors of Polymerase Kappa | Potency, µM (titrated, usually from 107 µM), without a hit: top-dose activity, negative = inhibition, usual class: inhibitors | purified Pol kappa, fluorescent DNA synthesis assay, 10 min | 400,000 tested, 0.53% active; note: potency is the fitted concentration of half-maximal effect; % is set by controls: 0 for no effect and ±100 for the full control effect
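Activity was followed as the change in fluorescence between reads at 0 and 10 min after starting the reaction with 50 nM substrate. Beforehand, 10 nM polymerase had been preincubated with compound for 15 min at room temperature.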
Pol iota inh – qHTS for Inhibitors of Polymerase Iota. 390,000 tested, 1% active. DNA polymerase iota (Homo sapiens), Q9UNA4. Potency, µM (titrated, usually from 115 µM), for inactives: at the highest dose activity, negative = inhibition, usual class: inhibitors. Pol iota fluorescent replication assay, 10 min; note: potency is the fitted concentration of half-maximal effect
Target sequence (Q9UNA4 whole entry, looked up): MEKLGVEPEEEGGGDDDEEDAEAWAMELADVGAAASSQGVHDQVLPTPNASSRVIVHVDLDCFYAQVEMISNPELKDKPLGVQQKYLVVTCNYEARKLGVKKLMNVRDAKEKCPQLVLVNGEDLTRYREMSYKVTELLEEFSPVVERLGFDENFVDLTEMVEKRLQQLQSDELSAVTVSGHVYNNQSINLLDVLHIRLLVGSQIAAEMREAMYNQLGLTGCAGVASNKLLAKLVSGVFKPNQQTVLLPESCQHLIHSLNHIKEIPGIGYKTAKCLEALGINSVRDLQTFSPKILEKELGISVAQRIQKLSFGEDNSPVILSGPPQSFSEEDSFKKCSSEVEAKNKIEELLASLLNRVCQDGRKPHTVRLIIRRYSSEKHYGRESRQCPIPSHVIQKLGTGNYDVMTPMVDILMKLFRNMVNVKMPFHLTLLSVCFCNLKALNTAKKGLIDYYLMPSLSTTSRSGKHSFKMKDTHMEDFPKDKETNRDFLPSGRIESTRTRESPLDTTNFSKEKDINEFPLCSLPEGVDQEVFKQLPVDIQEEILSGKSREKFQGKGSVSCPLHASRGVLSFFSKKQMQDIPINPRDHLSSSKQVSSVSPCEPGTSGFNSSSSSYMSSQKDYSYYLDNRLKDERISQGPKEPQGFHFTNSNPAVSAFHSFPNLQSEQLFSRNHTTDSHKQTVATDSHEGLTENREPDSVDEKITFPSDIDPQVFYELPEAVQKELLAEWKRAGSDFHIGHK
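Pol iota at 10 nM preincubated 15 min with compounds at room temperature; reaction started with fluorescent substrate, 50 nM final. Fluorescence read kinetically at 0 and 10 min; buffer-only wells as negative control.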
POLH inh – qHTS for Inhibitors of Polymerase Eta | DNA polymerase eta (Homo sapiens), Q9Y253 | recombinant Pol eta, fluorescent DNA replication assay | Potency, µM (highest dose often 114 µM), without a hit: at the highest dose activity change, negative = inhibition, hits mostly inhibitors | 390,000 tested, 1.2% active; note: potency is the fitted concentration of half-maximal effect; % is set by controls: 0 for no effect and ±100 for the full control effect
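Fluorescent replication assay: 50 nM final substrate added after a 15 min room-temperature compound preincubation with 10 nM enzyme. Signal taken at 0 min and again at 10 min.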
* marks the source's active call; other numbers are inactive results; ? = inconclusive; nt = not tested or not shown; [ ] = remark or other dose. Unless noted, calls come from the whole dose curve; as a rule, active = well fitted inhibition curve with a large enough effect; inconclusive = small, poorly fitted or top-dose-only effect, or another doubt; inactive = no such curve, though single readings can be large or run the other way.

SMILES	POLB inh	ALOX12 inh	PI5P4K alpha inh	POLK inh	Pol iota inh	POLH inh
COc1ccc2c(C)cc(SCC(=O)c3ccc4c(c3)OCO4)nc2c1	50.1µM*	-11.9%	nt	-6.3%	-15.9%[58.9 µM]	-13.8%
CC(NC(=O)c1n[nH]c(=O)c2ccccc12)c1cccc2ccccc12 (configuration not stated)	nt	-13.0%	nt	nt	nt	nt
CN(C)C(=O)CSc1ncnc2scc(-c3ccccc3)c12	-2.2%	-10.8%	0.2	-3.5%	110.4%	-18.8%
Cc1cc(=O)oc2cc(Oc3ccc([N+](=O)[O-])cc3[N+](=O)[O-])ccc12	-4.2%	-3.4%	3.2	-7.5%	79.4µM*	?
CC(=O)Nc1c(S(=O)(=O)c2ccccc2)c2nc3ccccc3nc2n1Cc1ccccc1	1.5%	0.0%	27.8	-12.8%	22.1%	-20.4%
COc1ccc2cc(CNC(=O)Cc3n[nH]c(=O)c4ccccc34)ccc2c1	nt	-12.8%	nt	nt	nt	nt
Cc1ccc(Nc2nc(-c3cccc(N4C(=O)c5ccccc5C4=O)c3)cs2)cc1	nt	17.8µM*	nt	nt	nt	nt
COc1cccc(CNC(=O)CCc2c(C)c3cc4c(C)coc4cc3oc2=O)c1	12.2%	-7.7%	nt	13.7%	-24.3%	5.1%
CN(CCC#N)S(=O)(=O)c1cc(Cl)ccc1Cl	nt	-1.7%	nt	nt	nt	nt
C=CCn1c(NS(=O)(=O)c2ccccc2)c(S(=O)(=O)c2ccc(C)cc2)c2nc3ccccc3nc21	?	0.7%	7.4	4.8%	3.16µM*	89.1µM*
Cc1ccc(-c2cc(NC(=O)C(C)Oc3cccc(C)c3C)on2)cc1 (configuration not stated)	nt	-13.4%	nt	nt	nt	nt
O=C(O)COc1ccc(/C=C2/NC(=O)NC2=O)cc1Cl	nt	-48.2%	nt	nt	nt	nt
O=C(CN1CCOCC1)N/N=C/c1ccc(-c2ccc(C(=O)O)cc2)o1	?	6.4%	-16.8	-28.9%	-0.3%	39.8µM*
CC1(C)CCC(C)(C)c2cc(C(=O)Nc3ccc(C(=O)O)cc3)ccc21	nt	282.2%	nt	7.4%[19.4 µM]	nt	nt
N#C/C(=C\c1ccc(-c2ccc([N+](=O)[O-])cc2)o1)C(=O)Nc1nc(-c2cccs2)cs1	?	-25.9%	?	?	14.1µM*	31.6µM*
COc1cc(/C=C2/SC(=S)N(Cc3ccccc3)C2=O)ccc1O	10µM*	8.2%	-0.1	?	39.8µM*	?
N#CCCn1cc(C(=O)N2CCOCC2)c(-c2cccc(Cl)c2)n1	nt	-9.2%	nt	nt	nt	nt
Oc1ccc(Cl)cc1N=Nc1ccccc1	113.9%	-4.7%	16.3	-2.5%	26.3%	-16.4%
O=C(CCc1ncc(-c2ccccc2Cl)o1)NC1=NCCS1	nt	36.2%	nt	nt	nt	nt
O=C(O)c1ccc(S(=O)(=O)c2ccc([N+](=O)[O-])cc2[N+](=O)[O-])cc1	8.5%	-20.9%	1.0	-23.3%	1.12µM*	79.4µM*
CCOC(=O)c1cc(S(=O)(=O)Nc2ccccc2)[nH]n1	?	-14.6%	nt	3.5%[60.1 µM]	13.0%	-12.5%
O=C(COc1ccc(/C=C\[N+](=O)[O-])cc1)N1CCOCC1	-23.7%	21.2%	-1.5	-20.1%	31.6µM*	31.6µM*
O=[N+]([O-])c1c(Nc2cccc(O)c2)cc(Cl)c2nonc12	2.2%	?	-20.0	-0.8%	12.6µM*	25.1µM*
O=C(NCc1ccc(F)cc1)c1nc(-c2ccc(Cl)cc2Cl)c2cnccn12	nt	-14.1%[6.33 µM]	nt	nt	nt	nt
